Rows were chosen to be rich in hits. Some 5.5% of all compounds tested hit in one or more screens of this group.
MBNL1-CUG inh: MBNL1-poly(CUG) RNA binding inhibition. Q9NR56. TR-FRET MBNL1-His/biotin-(CUG)12 binding, 665/545 ratio. Potency, µM (series often up to 57.5 µM), for inactives: at the highest dose activity change, negative = inhibition, usual class: inhibitors. hit rate 0.036% among 280,000. AID 2675; active = well fitted inhibition curve with a large enough effect in the signal ratio, with a control signal flat, not every such curve was filed as active; inconclusive = small, poorly fitted or top-dose-only effect, or effect the other way, or a change in a side signal; inactive = no such curve, though single readings can be large or run the other way; the % refers to the signal ratio; note: potency is the fitted concentration of half-maximal effect; % is set by controls: 0 for no effect and ±100 for the full control effect
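Inhibition of protein-RNA binding appears as loss of TR-FRET between terbium anti-His antibody on MBNL1-His and streptavidin-XL665 on biotin-(CUG)12. Activity is normalized to buffer-only and uninhibited-complex controls.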
RORg inh: ROR gamma (mouse) transcription inhibition; Drosophila S2 Gal4-RORgamma UAS-luciferase reporter, 20 h; P51450; AID 2551; hit rate 5.4% among 310,000; Potency, µM (highest dose often 53.6 µM), inactives show at the top dose activity change, negative = inhibition, most hits filed as inhibitors; note: potency is the fitted concentration of half-maximal effect; % is set by controls: 0 for no effect and ±100 for the full control effect; nearly all actives have a fitted effect of over 60% in size
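Drosophila Schneider cells stably carrying a metallothionein-driven Gal4 DBD–ROR gamma fusion and a UAS-Photinus luciferase reporter were exposed to compound for 1 hr, then induced with copper sulfate (700 uM final) for 20 hr at ambient temperature before luminescence reading.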
Six1-Eya2 inh: inhibitors of human Six1/Eya2 interaction; AlphaScreen GST-Six1/His-Eya2 binding, biochemical; active compounds read low; activity change, % (no concentration beside the values); hit rate 0.56% among 360,000; AID 651725; in the data active = activity change below about -65%; inconclusive = mostly about -30% to -63%; note: % is set by controls: 0 for no effect and ±100 for the full control effect
Target sequence (O00167 whole entry, looked up): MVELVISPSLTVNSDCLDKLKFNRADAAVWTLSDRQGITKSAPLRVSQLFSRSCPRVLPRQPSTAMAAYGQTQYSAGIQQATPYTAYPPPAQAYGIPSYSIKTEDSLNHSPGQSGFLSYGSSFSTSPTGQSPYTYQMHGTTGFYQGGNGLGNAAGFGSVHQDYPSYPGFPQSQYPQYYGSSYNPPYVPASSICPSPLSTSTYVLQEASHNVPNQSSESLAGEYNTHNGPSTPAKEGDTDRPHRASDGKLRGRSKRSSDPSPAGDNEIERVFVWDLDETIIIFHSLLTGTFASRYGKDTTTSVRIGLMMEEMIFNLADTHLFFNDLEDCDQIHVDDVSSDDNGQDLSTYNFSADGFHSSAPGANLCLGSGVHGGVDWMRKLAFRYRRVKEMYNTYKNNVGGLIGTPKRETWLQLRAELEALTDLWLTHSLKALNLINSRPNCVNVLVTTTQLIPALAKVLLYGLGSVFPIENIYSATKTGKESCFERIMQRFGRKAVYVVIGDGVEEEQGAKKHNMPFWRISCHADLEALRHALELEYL
Target sequence (Q15475 whole entry, looked up): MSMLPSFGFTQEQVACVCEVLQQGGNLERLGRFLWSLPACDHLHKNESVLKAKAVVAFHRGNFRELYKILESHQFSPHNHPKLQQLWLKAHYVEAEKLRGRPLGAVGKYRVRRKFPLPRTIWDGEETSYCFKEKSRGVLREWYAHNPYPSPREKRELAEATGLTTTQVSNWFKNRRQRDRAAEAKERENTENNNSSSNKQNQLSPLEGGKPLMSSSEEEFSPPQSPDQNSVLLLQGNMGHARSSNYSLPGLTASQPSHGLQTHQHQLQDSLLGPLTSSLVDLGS
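GST-Six1 + His-Eya2 (5X stock: 250/500 nM); Tris pH 8.0, 300 mM NaCl, 0.05% BSA, 0.02% Tween 20; GSH donor/Ni acceptor beads; 1 h 37 °C dark; AlphaScreen readout.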
CtBP-E1A blk: blocks the CtBP interaction with E1A | AlphaScreen GST-E1A/His-CtBP binding, 1536-well; active compounds read low | activity change, % (test concentration not listed) | hit rate 0.49% among 340,000; in the data active = activity change below about -65%; inconclusive = mostly about -30% to -63%; note: % is set by controls: 0 for no effect and ±100 for the full control effect
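Protein mix (5X: 125 nM each GST-E1A, His-CtBP) was incubated with pinned compound 2 h at 37 deg C in dark, in 50 mM Tris pH 8.0 buffer with 300 mM NaCl. Glutathione donor and nickel acceptor beads followed; AlphaScreen signal read after 1 h.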
CBFb-RUNX1 inh: inhibitors of human CBF-beta and RUNX1 interaction. Potency, µM (series often up to 59.8 µM), for the others: at the highest dose activity, negative = inhibition, hits mostly inhibitors. 230,000 tested, under 10 active. AlphaScreen CBFb-His/RUNX1-biotin binding, biochemical. Q01196+Q13951; note: % of control where 0% means no effect
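AlphaScreen binding: CBFb-His and RUNX1-biotin (30 nM each) preincubated 20 min, compound added for 15 min, then nickel and streptavidin beads for 90 min, all at room temperature. Disruption of the interaction by any mechanism counts as activity.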
VP16 counter: inhibits Gal4-VP16 luciferase reporter, ROR gamma counter-screen; Drosophila S2 Gal4-VP16 UAS-luciferase, luminescence, 20 h; AID 2546; Potency, µM (doses to about 53.6 µM), without a hit: at the top dose activity, negative = inhibition, hits mostly inhibitors; hit rate 3.5% among 310,000;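 note: Gal4-VP16 expression switched on by copper sulfate through the metallothionein promoter; potency is the fitted concentration of half-maximal effect; % is set by controls: 0 for no effect and ±100 for the full control effect; nearly all actives have a fitted effect of over 50% in size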
* hit, by the source's call; u = inconclusive; x = no result shown; [ ] = another dose, or the depositor's remark. Unless noted, calls come from the whole dose curve; as a rule, active = well fitted curve in the direction sought with a large enough effect; inconclusive = small, poorly fitted or top-dose-only effect, or another doubt; inactive = no such curve, though single readings can be large; an effect the other way counts as inactive or inconclusive.

SMILES	MBNL1-CUG inh	RORg inh	Six1-Eya2 inh	CtBP-E1A blk	CBFb-RUNX1 inh	VP16 counter
CCCCn1c(N)c(N(CCOC)C(=O)C2CCN(c3ncnc4sc(C)c(C)c34)CC2)c(=O)[nH]c1=O	x	x	2.2	-90.2*	x	x
Cc1nnc(NC(=O)c2nc(S(=O)(=O)Cc3ccccc3C)ncc2Cl)s1	u	3.55µM*	-24.7	-24.7	x	0.708µM*
CN1CCc2c(sc3c2C(=O)NC(c2ccccc2)N3)C1 (stereo unspecified)	0.5%[11.5 µM]	3.5%	-6.1	-9.8	-2.2%	3.1%
C/C(=N\Nc1cccc2cccnc12)c1ccccn1	5.2%	0.631µM*	-14.6	-4.6	u	3.98µM*
CCCC(=O)N1CCCC1(C)C(=O)NCCc1ccccn1 (stereo unspecified)	x	x	12.6	8.7	x	x
Cc1[nH]n(-c2ccccc2)c(=O)c1C=Nc1ccc(S(=O)(=O)N(C)C)cc1	x	7.1%	-25.3	-17.7	-1.6%	-5.2%
CCOc1cccc(CN(C)CC2CCCN(CCc3ccc(Cl)cc3)C2)c1O (stereo unspecified)	3.5%	u	1.4	x	x	4.1%
COc1ccc(NS(=O)(=O)c2cccc(C(=O)N/N=C/c3ccccc3OC)c2)cc1	x	x	-19.1	-6.2	x	x
NS(=O)(=O)OCCCc1ccc(C(F)(F)F)cc1	11.2%	6.9%	12.3	-13.6	x	2.0%
CC1CC(C)(C)NC(=S)N1CCCC(=O)Nc1ccc(Br)cc1 (stereo unspecified)	-0.3%	3.98µM*	1.9	-13.3	-0.4%	u
Cc1noc(C)c1CSc1nc2ccccc2c(=O)n1-c1ccc(Cl)cc1	-4.2%	11.2µM*	-11.2	3.1	-1.8%	5.3%
CN(C)CC(=O)N1c2ccccc2CCc2ccc(NC(=O)c3ccc(N)cc3)cc21	3.0%	7.94µM*	-1.6	-0.9	11.2%	7.08µM*
Cc1cccc(Cc2cnc(N3C(=N)SC(C)C3=O)s2)c1 (stereo unspecified)	26.3%	0.355µM*	0.6	-10.2	-14.9%	1.12µM*
CCN(CC)c1ccc(/C=N/NC(=O)OC)c(O)c1	u	u	-18.9	-13.7	-4.6%	u
O=c1cc(-c2ccc(O)cc2)oc2c(-c3c(O)cc(O)c4c(=O)cc(-c5ccc(O)cc5)oc34)c(O)cc(O)c12	x	x	-9.5	-4.2	x	x
CCNC(=S)NNC(=O)c1cc(C)nc2ccccc12	-8.7%	u	0.8	-5.7	4.7%	u
Cc1ccn2c(Nc3ccc4c(c3)OCO4)c(-c3ccccn3)nc2c1	u	u	-87.9*	-80.8*	0.0%	u
COc1cc(CNS(=O)(=O)c2ccc3c(c2)CC(C)N3C(C)=O)cc(OC)c1OC (stereo unspecified)	0.7%	28.9%	6.7	12.8	x	22.4µM*
O=C(Nc1cc(F)ccc1F)N1CCN(c2ccnc3cc(Cl)ccc23)CC1	-0.8%	53.0%	-22.7	-22.7	3.2%	12.6µM*
CC(c1ccco1)N(C(=O)COc1ccc(Cl)cc1Cl)c1ccccn1 (stereo unspecified)	-4.3%	u	-5.6	7.4	6.4%	11.2µM*
O=C(Nc1nc2ccccc2[nH]1)c1ccc(Cl)c([N+](=O)[O-])c1	3.5%	2.82µM*	-4.8	0.7	4.2%	u
COc1cc(C2c3[nH]c4ccccc4c3CC3COC(=O)N32)cc(OC)c1O (stereo unspecified)	x	x	-5.1	3.1	x	x
O=C(N/N=C/c1cccn1-c1ccccc1)c1ccncc1	u	3.55µM*	-14.4	7.4	-12.0%	20µM*
CCOC(=O)[C@]12CCC=C1N(CCC1=CCCCC1)C(=O)[C@H](CC(=O)NCc1ccc(OC)c(OC)c1)C2	x	x	-4.9	1.2	x	x
Cc1[nH]n(-c2ccccc2)c(=O)c1C=NCc1ccco1	1.4%	-35.2%	x	x	0.9%	5.7%
SMILES	MBNL1-CUG inh	RORg inh	Six1-Eya2 inh	CtBP-E1A blk	CBFb-RUNX1 inh	VP16 counter
O=C(CNC(=O)c1ccc(Br)o1)NCC1COc2ccccc2O1 (stereo unspecified)	x	x	5.0	x	x	x
O=C1CSc2ccc(C(=O)Nc3cccc(S(=O)(=O)Nc4ccc(Br)cc4)c3)cc2N1	-10.0%	15.8µM*	-27.4	x	-10.6%	10µM*
Nc1ccc(N=Nc2ccccc2)c(N)n1	u	u	-29.2	u	u	u
c1ccc(Nc2nc3ccccc3[nH]2)nc1	-26.7%	2µM*	-17.2	-7.6	5.4%	u
Cc1onc(-c2ccccc2)c1C(=O)NC(=S)Nc1sc2c(c1C#N)CCCC2	1.1%	3.55µM*	-7.9	-13.7	u	-87.8%
CCN(CC)CCNC(=O)c1ccc(NC(=O)c2cccc(S(=O)(=O)N3CCc4ccccc43)c2)cc1	x	x	-3.4	-0.6	x	x
S=C(N/N=C/c1ccc(Br)cc1)N1CCCCC1	15.0%	1.41µM*	-16.8	-14.7	x	0.891µM*
CCOc1cccc(C(=O)NC(=S)Nc2ccc3c(c2)OCCO3)c1	-3.5%	7.94µM*	15.0	12.3	-13.1%	1.2%
CCCCn1c(Cc2ccccc2)n[nH]c1=S	-3.5%	u	8.4	2.6	-10.0%	-24.3%[0.365 µM]
C[C@H]1CN([C@@H](C)CO)C(=O)CCCn2nncc2CO[C@H]1CN(C)C(=O)Nc1ccc2c(c1)OCO2	x	x	2.7	-23.9	x	x
Cc1cccnc1Nc1nc(-c2ccc(O)c(O)c2)cs1	2.8%	-111.5%	-21.2	-2.4	u	7.08µM*
O=C(N/N=C/C=C/c1ccc2c(c1)OCO2)c1ccc([N+](=O)[O-])cc1	u	2µM*	-5.4	-6.9	-4.9%	10µM*
COc1ccc(NC(=S)NCc2ccco2)cc1	-4.5%	11.2µM*	-8.2	-4.4	1.9%	u
Cc1ccc2oc(-c3cccc(NC(=S)NC(=O)/C=C/c4ccco4)c3)nc2c1	9.1%	3.55µM*	-15.3	-8.7	-1.9%	10µM*
COc1cc(NC(=S)N2CCN(c3ccccn3)CC2)cc(OC)c1OC	-7.0%	-0.8%	-11.9	-3.0	5.6%	1.1%
COc1ccc(/C=N/NC(=O)COc2cccc3ccccc23)c(C(=O)O)c1OC	-8.2%	-17.0%	3.5	-1.9	u	u
CCCC1(C(=O)OC)C=C2C(=C(C(C)C)C(=O)C2C)CN1 (stereo unspecified)	x	5.6%	x	x	24.0%	2.8%
Cc1c(NC(=S)NC(=O)c2ccc(Br)o2)c(=O)n(-c2ccccc2)n1C	-5.3%	2.1%	9.3	x	2.9%	2.8%
Cc1ccc(-c2n[nH]c(=S)n2/N=C/c2c(C)[nH]n(-c3ccccc3)c2=O)cc1	-13.6%	10µM*	-7.5	-5.4	-13.2%	-26.2%
CC1Cc2ccccc2N1CC(=O)NC(=O)NC1CCCCC1 (stereo unspecified)	-5.9%	18.9%	-21.3	-4.7	-3.6%	7.5%
O=C(CSc1nnc(COc2ccccc2)o1)N1CCOCC1	5.0%	0.112µM*	4.3	4.3	-12.0%	-4.7%
CCOC(=O)Cn1c(=S)[nH]c2c(oc3ccc(Cl)cc32)c1=O	5.9%	u	2.6	-1.8	6.5%	-0.3%

Source: PubChem BioAssay (National Center for Advancing Translational Sciences (NCATS))
